High-throughput results: PubChem BioAssay, Sanford-Burnham Center for Chemical Genomics
Compounds with a hit are over-represented: about 4% of the library has one in this group of screens.
CF NFkB block: blocks PAF-induced NF-kB reporter in cystic fibrosis cells. KKLEB NF-kB-GFP reporter, GFP fluorescence overnight. inhibition, % at 5 µM. actives 0.86% (n = 360,000). AID 588850;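 active means at least 50% inhibition at 5 µM, scaled per plate between neutral and stimulator controls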;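 further: PAF is a Pseudomonas aeruginosa culture filtrate used as stimulus; plate controls were PAF-stimulated DMSO wells for no effect and unstimulated DMSO wells for full effect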
HIF-2a inh: HIF-2a inhibition. inhibition, % at 18.8 µM. 786-0 RCC cells HIF-2a reporter, luciferase luminescence, overnight. actives 0.72% (n = 360,000);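 active means inhibition of the luminescence signal of 40% or more relative to plate controls, in a single-dose primary screen at 18.75 µM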
TWEAK-Fn14 inh: blocks TWEAK-Fn14 interaction in a reporter cell assay. TWEAK-stimulated Fn14 reporter cells, luciferase luminescence, 8 h. inhibition, % at 10 µM. actives 2% (n = 360,000). AID 1159606; in the data active means inhibition above about 50%
TROY signal inh: inhibitors of TROY-dependent NF-kB signaling; AID 1347056; Q293 LMP1-TROYcd NF-kB luciferase reporter, 4 h; actives 0.98% (n = 360,000); inhibition, % at 10 µM;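 active means compounds whose plate-normalised and pattern-corrected inhibition of the luciferase reporter signal at the single screening dose is 50% or more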
KKLEB tox: counter-screen for CF NF-kB inhibitors: cytotoxicity; KKLEB CF airway cells viability, ATPlite luminescence, overnight; active compounds read low; cells stimulated with P. aeruginosa culture filtrate; activity change (cytotoxicity), % at 5 µM; actives 0.36% (n = 360,000); AID 602141;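 active means corrected activity change at or below -50% at 5 µM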
Peg3 promoter: inhibitors of Peg3 promoter | HeLa PEG-Prom luciferase reporter, luminescence, overnight | inhibition, % at 20 µM | actives 1.7% (n = 360,000) | AID 588405;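 active means inhibition of at least 50% at 20 µM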
* marks the source's active call; other numbers are inactive results.

SMILES	CF NFkB block	HIF-2a inh	TWEAK-Fn14 inh	TROY signal inh	KKLEB tox	Peg3 promoter
Fc1ccccc1-c1nnc2n1N=C(c1ccc(OC(F)F)c(OCC3CC3)c1)CS2	27	6	-43	-11	-18	16
O=C(CSc1ncccc1-c1nc2ccccc2[nH]1)N1CCc2ccccc21	-10	-59	67*	62*	-13	-53
O=C(c1[nH]c(C(F)(F)F)nc1-c1ccccc1)N1CCN(c2ccccc2)CC1	6	8	10	28	-12	22
O=C1ON=C(c2ccccc2)/C1=C/c1ccc(-c2ccccc2[N+](=O)[O-])o1	40	98*	95*	-2	-18	103*
CC(=O)CSc1ccc(-c2nc3ccccc3[nH]2)cn1	-4	-77	69*	15	-18	-118
O=C(NCC1CC1(Cl)Cl)Nc1ccc(Cl)c(Cl)c1 (configuration not stated)	22	-294	29	53*	1	-230
O=C(O)c1cccc(-n2cccc2/C=C2/NC(=O)N(c3cccc(Cl)c3)C2=O)c1	22	5	58*	-8	4	-1
NC(=O)CSc1nnc(-c2ccc3c(c2)OCO3)o1	9	-118	12	-35	2	-108
CCCCCCCCCCOC(=O)Cn1c(COc2ccccc2)[n+](C)c2ccccc21	71*	-12	70*	43	-62*	100*
Cc1ccccc1NS(=O)(=O)c1cc(C(=O)Nc2cccc([N+](=O)[O-])c2)ccc1C	-7	10	67*	59*	-12	35
O=C(NCCCc1ccccc1)c1cccc(NC(=O)C2CCCCC2)c1	-19	-8	54*	1	6	-9
Cc1cc2nc3ccc(=[N+](C)C)cc-3sc2cc1N	52*	-142	-18	-8	28	-34
CC(C)CCn1c(SCC(=O)N2CC(=O)Nc3ccccc32)nc2scc(-c3cccs3)c2c1=O	-2	6	15	6	-1	-4
Cc1cc2nc(-c3ccc(SCc4ccccc4C#N)nc3)[nH]c2cc1C	4	-161	58*	64*	-11	-93
CCCCc1c(C)c(C#N)c2[nH]c3ccccc3n2c1=O	32	-2	9	52*	-7	18
CC(=O)Nc1ccc(S(=O)(=O)NC2=NCN(c3ccc([N+](=O)[O-])cc3)CN2)cc1	-8	4	16	-7	-9	6
COc1ccc(S(=O)(=O)Nc2ccccc2C(F)(F)F)cc1	15	20	2	-7	3	21
COc1cc(Cl)c(NC2=CC(=O)C(=O)c3ccccc32)c(OC)c1	83*	37	25	20	-44	16
CCCN1CCC(=NNc2ccc(C(=O)O)cc2)CC1	5	-14	52*	41	-5	-13
CCOc1ccc(N=Cc2c(O)c3ccccc3oc2=O)cc1	15	-68	5	29	-11	-29
COc1ccc(-c2noc(N3CCC(C(=O)NCc4ccc(F)cc4)CC3)n2)cc1	23	-59	-20	-27	-24	-45
CCOc1ccccc1C(=O)Nc1c[nH]c(=O)[nH]c1=O	13	-3	-2	0	-3	25
Cc1cc(-c2ccc(F)cc2)n2ncc(-c3ccccc3)c2n1	-15	-50	86*	79*	-23	-144
c1ccc2sc(SCSc3nc4ccccc4s3)nc2c1	2	-284	-90	-50	3	-145
Oc1ccccc1CNc1ccc2c(c1)OCCO2	22	-54	39	30	-4	-102
Cn1nccc1NS(=O)(=O)c1ccc(NC(=O)C(F)(F)F)cc1	9	12	8	6	1	-5
CCCCc1ccc(-c2nc(-c3ccncc3)no2)cc1	-5	-133	33	-30	6	-246
COc1ccc(C(=O)/C=C/c2ccccc2)c(O)c1	-33	-148	21	-65	-13	-98
Cc1ccc(CN2C(=O)C(C)(C)Oc3ccc(C(=O)N4CCCCC4)cc32)cc1	7	19	1	-6	1	42
